# Measured values: the supplement of paper PMC5919970
# Where a name gives a salt, the structure may show the parent alone. Whole data set: some 2,000 compounds, median “fractional viability relative to vehicle” near 0.91, cut for the lowest 2% near 0.045. Only a selection was taken, and the lowest values are over-represented in it overall.
# Test system: TYKNU
# Assay: fractional viability relative to vehicle; TYKNU is a high-grade serous ovarian cancer line; higher = less growth inhibition
# Details: 72 h
# Method in brief: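 TYKNU control cells or lentiCRISPRv2 knockout derivatives were seeded at 500 cells per well into drug-stamped 384-well plates holding a ~2100-compound library at 2 or 10 μM, in duplicate. Cells were grown at 37 °C in 5% CO2 in RPMI 1640 with 10% FBS, and drug treatment lasted 72 h. Viability was read by Cell Titer Glo luminescence. Duplicate treatment wells were averaged and normalised to duplicate control wells from the same plate position.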
# [1] = 2uM, genotype: DNM1L knockout (sgDNM1L #1)
# [2] = 2uM, genotype: sgCTRLA1 (non-targeting control)
# [3] = 10uM, genotype: DNM1L knockout (sgDNM1L #1)
# [4] = 10uM, genotype: sgCTRLA1 (non-targeting control)
SMILES,fractional viability [1],fractional viability [2],fractional viability [3],fractional viability [4]
Clc1ccc(NN=C(c2ccccc2)c2ccccn2)nc1,0.116,0.0468,0.0355,0.0108
O=C(Nc1cccc(Cl)c1)c1ccccn1,1.06,1.05,0.971,1.12
CN(C)C(=S)NN=C(c1ccccn1)c1ccccn1,0.177,0.132,0.255,0.107
CCC[S+]([O-])c1ccc2[nH]c(NC(=O)OC)nc2c1 (configuration not stated) [Albendazole Oxide],1.04,0.909,0.505,0.562
CC1(C)CC(=O)c2c(C(F)(F)F)nn(-c3ccc(C(N)=O)c(N[C@H]4CC[C@H](OC(=O)CN)CC4)c3)c2C1,0.976,1.16,0.981,1.09
CC[C@H](NC(=O)[C@H](C)NC)C(=O)N1C[C@@H](O)C[C@H]1Cc1c(-c2[nH]c3cc(F)ccc3c2C[C@@H]2C[C@H](O)CN2C(=O)[C@H](CC)NC(=O)[C@H](C)NC)[nH]c2cc(F)ccc12 [Birinapant],0.772,1.15,0.653,0.949
CS(=O)(=O)N1CCN(Cc2cc3nc(-c4cccc5[nH]ncc45)nc(N4CCOCC4)c3s2)CC1,0.627,0.588,0.272,0.249
COc1ccc(-c2nc(N3CCOCC3)c3sc(CN(C)c4ncc(C(=O)NO)cn4)cc3n2)cn1,0.0583,0.0505,0.0565,0.0395
Cc1c(CN2CCN(C(=O)[C@H](C)O)CC2)sc2c(N3CCOCC3)nc(-c3cnc(N)nc3)nc12,0.214,0.238,0.175,0.15
O=C(Nc1c(Cl)cncc1Cl)c1ccc(OC(F)F)c(OCC2CC2)c1 [Roflumilast],0.966,0.959,0.921,1
Cc1cc(C)c(S(=O)(=O)n2cc(C)cc2C)c(C)c1,0.788,0.862,0.757,0.765
CC(C)NC[C@H](O)COc1ccc(CCOCC2CC2)cc1 [Levobetaxolol HCl],1.13,1.21,0.846,1.27
C=CC(=O)Nc1cc(Nc2nccc(-c3cn(C)c4ccccc34)n2)c(OC)cc1N(C)CCN(C)C,0.614,0.895,0.0431,0.0512
C=CC(=O)Nc1cccc(Nc2nc(Nc3ccc(NC4CN(CCF)C4)cc3OC)ncc2C(F)(F)F)c1,0.67,0.752,0.164,0.154
C=CC(=O)Nc1cc(Nc2nccc(-c3c[nH]c4ccccc34)n2)c(OC)cc1N(C)CCN(C)C,0.324,0.409,0.0466,0.0525
COc1nc(OCc2cccc(-c3ccccc3)c2C)ccc1CNCCNC(C)=O [PD-1/PD-L1 inhibitor 2],0.852,0.872,0.501,0.0875
O=C(/C=C\n1cnc(-c2cc(C(F)(F)F)cc(C(F)(F)F)c2)n1)NNc1ccccn1 [Verdinexor (KPT-335)],0.137,0.13,0.162,0.121
C[C@@H]1O[C@@H](O[C@H]2[C@H](Oc3cc(O)c4c(c3)O[C@H](c3ccc(O)cc3)CC4=O)O[C@H](CO)[C@@H](O)[C@@H]2O)[C@H](O)[C@H](O)[C@H]1O [Naringin],0.915,1.12,0.827,1
CN1CCC(Nc2nc(Nc3ccc(Oc4ccccc4)cc3)c3c(=O)[nH]cc(Br)c3n2)CC1,0.131,0.279,0.0286,0.0109
c1nc2c(NC3CCCCC3)nc(Nc3ccc(N4CCOCC4)cc3)nc2[nH]1 [Reversine],0.545,0.579,0.229,0.216

SMILES,fractional viability [1],fractional viability [2],fractional viability [3],fractional viability [4]
C=C1CC[C@H](O)C/C1=C/C=C1\CCC[C@]2(C)[C@@H]([C@H](C)/C=C/[C@H](C)C(C)C)CC[C@@H]12 [Vitamin D2],1.19,1.02,0.175,0.739
O=C1NC(=O)/C(=C/c2cccc(C(F)(F)F)c2)S1,0.748,0.945,0.687,0.786
COc1ccc2c(c1)CCC1C2CCC2(C)C(NCCCCCCN3C(=O)C=CC3=O)CCC12 (configuration not stated),0.849,0.972,0.942,0.781
C[C@H]1O[C@@H](n2cc(F)c(=O)[nH]c2=O)[C@H](O)[C@@H]1O [Doxifluridine],1.11,1.13,0.893,1.06
CN(CCOc1ccc(NS(C)(=O)=O)cc1)CCc1ccc(NS(C)(=O)=O)cc1 [Dofetilide],0.999,0.981,0.838,0.933
CCCCc1oc2ccccc2c1C(=O)c1cc(I)c(OCCN(CC)CC)c(I)c1 [Amiodarone HCl],0.996,1.07,0.736,0.965
CCCCc1oc2ccc(NS(C)(=O)=O)cc2c1C(=O)c1ccc(OCCCN(CCCC)CCCC)cc1 [Dronedarone HCl],0.712,0.919,0.0442,0.0545
CN(C)c1nc(N(C)C)nc(N(C)C)n1 [Altretamine],1.05,1.07,0.977,1.03
CNC(=O)c1ccccc1Oc1nc(Nc2cc(OC)c(OC)c(OC)c2)ncc1Br,0.847,0.94,0.581,0.589
CN(CC(=O)N(Cc1ccc(C2CCCCC2)cc1)c1ccc(C(=O)O)cc1)S(=O)(=O)c1c(F)c(F)c(F)c(F)c1F,0.435,0.661,0.042,0.0176
FC(F)(F)c1ccc(/C=C/c2nc(COc3ccc(CCCCn4ccnn4)cc3)co2)cc1 [Mubritinib (TAK 165)],0.716,0.534,0.545,0.517
O=C1CCC[C@@H]2[C@H]3CCC[N+]4([O-])CCC[C@@H](CN12)[C@@H]34 (some centres not stated) [Oxymatrine],0.927,1.15,0.812,1.1
CC1=CC(=O)NS(=O)(=O)O1 [Acesulfame Potassium],1.16,1.13,0.791,1.17
CC(C)(C)c1ccc(S(=O)(=O)/C=C/C#N)cc1,0.119,0.091,0.0418,0.0217
Cc1ccc(S(=O)(=O)/C=C/C#N)cc1,0.0925,0.0355,0.0225,0.01
C/C=C1/[C@H](O[C@@H]2O[C@H](CO)[C@@H](O)[C@H](O)[C@H]2O)OC=C(C(=O)OC)[C@H]1CC(=O)OCCc1ccc(O)c(O)c1 [Oleuropein],0.773,0.978,0.843,0.774
CC[C@H](C)C[C@H](C)CCCCCCCCC(=O)N[C@H]1C[C@@H](O)[C@@H](NCCN)NC(=O)[C@@H]2[C@@H](O)CCN2C(=O)[C@H]([C@H](O)CCN)NC(=O)[C@H]([C@H](O)[C@@H](O)c2ccc(O)cc2)NC(=O)[C@@H]2C[C@@H](O)CN2C(=O)[C@H]([C@@H](C)O)NC1=O [Caspofungin Acetate],0.98,1.17,0.637,1.01
Cc1ncc(Cl)cc1NCc1ccc(C(=O)N[C@@H](CC2CCCC2)C(=O)NC2CC2)s1,0.845,0.992,0.838,0.778
CCOc1ccc(Cc2cc([C@@H]3O[C@H](SC)[C@@H](O)[C@H](O)[C@H]3O)ccc2Cl)cc1 [Sotagliflozin (LX4211)],0.825,1.02,0.592,0.694
COC(=O)C[C@H](NC(=O)[C@H](C)NC(=O)[C@@H](NC(=O)OCc1ccccc1)C(C)C)C(=O)CF,0.89,1.14,0.837,1.1

SMILES,fractional viability [1],fractional viability [2],fractional viability [3],fractional viability [4]
CNC(=O)c1ccccc1Nc1nc(Nc2ccc(N3CCOCC3)cc2OC)ncc1Cl,0.85,0.837,0.292,0.206
CCOc1cc(N2CCC(O)CC2)ccc1Nc1ncc2c(n1)N(C)c1ccccc1C(=O)N2C,0.651,0.842,0.539,0.531
COc1cc(N2CCC(N)CC2)ccc1Nc1ncc(Cl)c(-c2c[nH]c3ccccc23)n1,0.359,0.386,0.0459,0.0363
CN(N=O)C(=O)NC1C(O)OC(CO)C(O)C1O (configuration not stated) [Streptozotocin (STZ)],1.1,1.2,0.905,1.2
C/C(=N\NC(=O)c1cccc(S(=O)(=O)N2CCOCC2)c1)c1cc(Cl)ccc1O,0.348,0.356,0.242,0.136
c1cc(-c2cnn3cc(-c4ccc(N5CCNCC5)cc4)cnc23)c2cccnc2c1,0.0431,0.069,0.0409,0.021
COc1ccc(-c2cnc3c(-c4cccc5ncccc45)cnn3c2)cc1,1.18,1.28,1.1,1.2
COc1cc(-c2cc(-c3ccc(N4CCNCC4)cc3)cnc2C)cc(OC)c1OC,0.714,1.02,0.834,0.772
CNC(=O)c1cccc(-c2ccc3c(N4CCOC[C@@H]4C)nc(N4CCOC[C@@H]4C)nc3n2)c1,0.277,0.218,0.201,0.237
CCCCCCCCc1ccc(CCC(N)(CO)CO)cc1 [Fingolimod (FTY720) HCl],0.722,1.02,0.0372,0.0418
CCCCCCCCCCCCc1ccc(S(=O)(=O)Nc2nncs2)cc1,0.997,1.07,0.843,0.966
CCCCCCCc1ccc(CCc2cccc(O)c2C(=O)O)cc1,0.825,1.04,0.896,0.765
CCCCc1nc2cc(/C=C/C(=O)NO)ccc2n1CCN(CC)CC [Pracinostat (SB939)],0.146,0.22,0.0823,0.0879
O=C1NC(=O)/C(=C/c2ccc3nccc(-c4ccncc4)c3c2)S1,0.556,0.7,0.21,0.219
CCCCCCCCCCCC[N+](C)(C)CCOc1ccccc1 [Domiphen Bromide],0.558,0.882,0.0673,0.0826
CCCCCCCCCCCCCCCCO [1-Hexadecanol],0.833,1.09,0.879,1.1
CCCCCCCCCCCCCCCC[N+](C)(C)C [Cetrimonium Bromide (CTAB)],0.311,0.295,0.0593,0.0171
COc1ccc(-n2c(SCCCN3C(=O)c4cccc5cccc(c45)C3=O)nnc2-c2ccncc2)cc1,0.722,0.945,0.895,0.738
